Among all 48,000 compounds or so, about 13,000 (27%) showed an effect of 50% or more. This is one part of the list.

This test concerns Wolbachia pipientis. Description: Anti-Wolbachia Cell-Based Screen. In kind it is functional. Conditions: 5 µM. The arrangement: scale not given: in the data most compounds retested in dose-response had high values.
As for `O=C(O)c1ccnc(-c2ccnc(N3CCC4(CCO4)CC3)n2)c1`, the “Percent Effect” value is recorded as -4.14%.
On to `O=C(O)C(F)(F)F.O=C1CC2(CCN(CC3CC3)C2)CN1c1cccc(F)c1` (stereo not drawn), for which the “Percent Effect” value was -1.195%.
For the compound `COc1nc(C)ccc1CNC(=O)NC(C)Cc1c(C)nn(C)c1C` (stereo not drawn), the “Percent Effect” value is listed as -7.556%.
In the case of `CCCNC(=O)NC(=O)CNC(C)(C)c1ccc2c(c1)OCO2`, the “Percent Effect” value amounted to 110.6%.
As for `CN1C[C@@H]2COC[C@]2(C(=O)NCCc2cccs2)C1.O=C(O)C(F)(F)F`, the figure is -4.441%; as for `O=C(O)C(F)(F)F.O=C(O)C(F)(F)F.O=C(O)C(F)(F)F.c1c[nH]c(CN2CCC3(CC2)COCCN(CCN2CCCC2)C3)c1`, -16.15%.
For the compound `Cc1cc(F)cc2c(NCC(C)(C)C(N)=O)c(C#N)cnc12`, the “Percent Effect” value is recorded as -8.15%.
As for `CCC(C)(C)n1nnnc1C(c1cccs1)N1CCc2ccccc21` (stereo not drawn), the figure is 114.5%.
As to `O=C(NCc1ccccn1)Nc1ccc2[nH]nnc2c1`, the “Percent Effect” value is -4.844%.
As for `CCN(CC)Cc1ccccc1NC(=O)N(C)Cc1ccccc1O`, the figure is -1.773%; as for `COC(=O)[C@H](C)NC(=O)Cc1c(C)nc2c(c1C)c(=O)[nH]n2C`, -6.613%.
As to `Cc1nc(N2CCN(C)CC2)ncc1C(=O)N1CCCCCC1`, the “Percent Effect” value came to 100.3%.
Regarding `CCOC(=O)[C@@H]1[C@@H](O)C(=O)N(C)C12CCN(C(=O)c1ccco1)CC2`, the “Percent Effect” value came to 104.5%.
For `CC(C)c1cc(C(=O)N2CCC3(CC2)c2ccccc2[C@@H](N)[C@@H]3O)cs1`, the “Percent Effect” value is 119.3%.
In the case of `CN(Cc1cc[nH]n1)C(=O)C1CC(=O)N(Cc2ccncc2)C1` (stereo not drawn), the “Percent Effect” value is listed as 23.6%.
Turning to `Fc1cccc(-n2ccc(CN3CCCCC3Cn3cncn3)n2)c1` (stereo not drawn), the “Percent Effect” value was -7.7%.
`CCc1noc(CS(=O)(=O)Cc2ccccc2C)n1`: the “Percent Effect” value is listed as 2.156%.
Consider `O=C1C[C@H]2CC[C@@H](CN1)N2C(=O)CCc1ccsc1`, for which the “Percent Effect” value came to 104.7%.
On to `Cc1nc(CN(C)C2CCN(Cc3nc4ccccc4s3)C2)no1` (stereo not drawn), for which the “Percent Effect” value worked out at 10.14%.
With `COCCN1C(=O)C2(CCC(C(=O)Nc3ccc(C)cc3)CC2)N=C1C` (stereo not drawn), the “Percent Effect” value is -12.68%.
In the case of `CC(=O)N(C)CC(=O)Nc1cnc(-n2ccnc2C)nc1`, the “Percent Effect” value was 9.823%.
For the compound `Cc1ncsc1C(=O)N1CCCC(n2cncn2)C1` (stereo not drawn), the “Percent Effect” value stood at 88.89%.
On to `CCSCCC(=O)Nc1ncn(Cc2ccccc2)n1`, for which the “Percent Effect” value is -26.44%.
Take `Cc1ccc(N2CCCc3sc(C(=O)NCc4ccncc4)nc32)nn1`: the “Percent Effect” value is listed as -3.066%.
To `CN(C)c1ncc2c(n1)CCCC2NC(=O)c1ccsc1` (stereo not drawn) belongs -6.116%; to `CC1CN(CC2CCCCC2)CCN1c1ccc2nncn2n1` (stereo not drawn), -9.658%; to `COC(=O)c1ccc(N2CCN(C(=O)CC(F)(F)F)C(C)C2)cc1` (stereo not drawn), -6.136%.
For the compound `Cc1c[nH]nc1C1CCN(C(=O)CC2CCCC2)C1` (stereo not drawn), the “Percent Effect” value came to 140.5%.
With `COCC(=O)N1CCC(c2n[nH]c3nccnc23)CC1`, the “Percent Effect” value was 142.1%.
Consider `CN(C(=O)NC1CC1)C1CCN(c2ccc(Cl)cc2)CC1`, for which the “Percent Effect” value stood at 95.01%.
Turning to `CCNC(=O)CN(CC)C(=O)c1cccc(Nc2cnn(C)c2)c1`, the “Percent Effect” value is listed as -0.2175%.
As to `Cc1noc(CCCC(=O)NC(C)c2ccccn2)n1` (stereo not drawn), the “Percent Effect” value is reported as -13.35%.
On to `Oc1ccccc1CN1CCCCCC1c1cccs1` (stereo not drawn), for which the “Percent Effect” value was 93%.
`O=c1cc(CNS(=O)(=O)C2CC2)nc2n1CCCNC2`: the “Percent Effect” value is reported as 10.88%.
Take `CCC(NCc1ccccc1Cl)c1ccccc1OCC(=O)NC` (stereo not drawn): the “Percent Effect” value amounted to -10.16%.
As to `Cc1nc(C2CCCN2Cc2nnc(C3CC3)o2)no1` (stereo not drawn), the “Percent Effect” value came out at 5.301%.
As for `CCn1nnc2c1C(COCCN(C)C)CN(S(=O)(=O)CC)C2.O=C(O)C(F)(F)F` (stereo not drawn), the figure is -14.6%.
For the compound `CN1CCc2nc(C3CCCN(C(=O)CC(C)(C)C)C3)ncc2C1` (stereo not drawn), the “Percent Effect” value is 119.8%.
In the case of `COCCNC(=O)Nc1ccc(-n2cncn2)c(F)c1`, the “Percent Effect” value is recorded as -15.63%.
Regarding `CC(NC(=O)c1ccoc1)C(=O)N(C)Cc1ccc(O)cc1` (stereo not drawn), the “Percent Effect” value is given as -3.093%.
For `COc1cc(C(C)=O)ccc1SCC(=O)Nc1ccc(C)cn1`, the “Percent Effect” value is recorded as -18.24%.
Consider `Cn1c2c(ccc1=O)CC(NC(=O)Cc1ccsc1)CC2` (stereo not drawn), for which the “Percent Effect” value was -9.793%.
`Cc1n[nH]c(C)c1S(=O)(=O)N1CCC(Oc2ccccc2F)CC1`: the “Percent Effect” value amounted to 121.8%.
`CN(Cc1ccsc1)C(=O)c1cccc(NS(C)(=O)=O)c1`: the “Percent Effect” value is reported as 8.391%.
In the case of `O=C(NCCN1CCC(c2cccs2)CC1)Nc1cccs1`, the “Percent Effect” value was -15.35%.
As for `COc1ccccc1C(=O)N1CC(=O)N(CC2CC2)CC(O)C1` (stereo not drawn), the “Percent Effect” value is 108.3%.
Consider `COc1cccc2[nH]cc(CCNC(=O)N3CCC[C@H]3CO)c12`, for which the “Percent Effect” value is 0.855%.
As for `Cc1nc(CC(C)C)sc1C(=O)N1CCC(C2(C)OCCO2)CC1`, the figure is 1.957%; as for `CC(=O)N1CCN(C(=O)CNc2cccc(OC(F)F)c2C)CC1`, -4.859%; as for `CCCNC(=O)COc1ccc(C)cn1`, 4.173%.
Turning to `COCc1cnc2n1CCN(C(=O)C1=CCCCC1)C2C` (stereo not drawn), the “Percent Effect” value is 2.775%.
For the compound `CC(C)c1ccc(N2CCc3onc(-c4ccc(F)c(F)c4)c3C2)nn1`, the “Percent Effect” value was 26%.
`CCN1CCN(Cc2nc(Cc3ccccc3)n[nH]2)CC1`: the “Percent Effect” value is on record as 2.697%.

The values are drawn from ChEMBL document CHEMBL3988442, “University of Dundee, Small-Polar-MMV Screening Library” (2021).
